Test results as given in PubChem BioAssay AID1159580 (chemical genetic matrix, 2015).
Several values for one entry are separate records, joined by “and”; a condition that tells them apart may be missing. Equal values may be shown once. Among all 5,500 compounds or so, about 2,000 (36%) were called active. Not shown: some 18% with an inconclusive outcome. Rule as the data show it: active = normalized growth mostly below about 0.91 (no sharp cut-off); inconclusive = no clear call, values can overlap the other calls; inactive = mostly above about 0.92. Some of the results follow.

Experiment: chemical genetic growth profiling, strain panel (AID 1159580);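 also: tested at 20 µM; growth read once vehicle control cultures reached saturation at 30 °C; 1 = growth at the plate median or of vehicle wells; lower values mean less growth of the strain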
Details: S. cerevisiae deletion strains, growth OD

Measured: normalized growth

CC(=O)O[C@H]1C[C@@H](OC(C)=O)C(C)(C)C2C[C@@H](O)[C@]3(C)C(CC[C@@]4(C)[C@H](c5ccoc5)OC(=O)[C@H]5O[C@]543)[C@]21C (stereo partly specified)
inactive: locus YAL021C, strain ccr4, hits give low values 1.05 | locus YAL026C, strain drs2, hits give low values 0.985 | locus YAL030W, strain snc1, hits give low values 0.995 | locus YBL061C, strain skt5, hits give low values 0.992 | locus YBR009C, strain hhf1, hits give low values 1 | locus YBR021W, strain FUR4, hits give low values 1.01 | locus YBR023C, strain chs3, hits give low values 1 | locus YBR171W, strain sec66, hits give low values 0.96 | locus YBR229C, strain ROT2, hits give low values 0.947 | locus YBR231C, strain swc5, hits give low values 0.977 | locus YBR279W, strain paf1, hits give low values 0.996 | locus YCL011C, strain gbp2, hits give low values 0.996 | locus YCL016C, strain dcc1, hits give low values 1.03 | locus YCL029C, strain bik1, hits give low values 0.971 | locus YCL069W, strain vba3, hits give low values 0.969 | locus YCR088W, strain abp1, hits give low values 0.983 | locus YDL005C, strain med2, hits give low values 1.01 | locus YDL035C, strain GPR1, hits give low values 0.965 | locus YDL040C, strain nat1, hits give low values 0.976 | locus YDL074C, strain BRE1, hits give low values 0.939 | locus YDL101C, strain DUN1, hits give low values 0.992 | locus YDL185W, strain tfp1, hits give low values 0.956 | locus YDL192W, strain arf1, hits give low values 0.977 | locus YDR001C, strain nth1, hits give low values 0.989 | locus YDR069C, strain doa4, hits give low values 0.981 | locus YDR101C, strain arx1, hits give low values 0.954 | locus YDR137W, strain rgp1, hits give low values 0.987 | locus YDR159W, strain sac3, hits give low values 0.936 | locus YDR162C, strain NBP2, hits give low values 0.948 | locus YDR195W, strain ref2 0.935 | locus YDR297W, strain sur2, hits give low values 0.992 | locus YDR318W, strain mcm21, hits give low values 0.982 | locus YDR334W, strain swr1, hits give low values 0.993 | locus YDR335W, strain msn5, hits give low values 0.99 | locus YDR388W, hits give low values 0.99 | locus YDR392W, strain spt3, hits give low values 0.966 | locus YDR502C, strain sam2, hits give low values 0.996 | locus YEL003W, strain gim4, hits give low values 0.977 | locus YEL037C, strain rad23, hits give low values 0.989 | locus YEL061C, strain CIN8 (second series), hits give low values 0.982 | locus YER015W, strain faa2, hits give low values 0.997 | locus YER016W, strain bim1, hits give low values 0.977 | locus YER110C, hits give low values 0.966 | locus YER111C, strain swi4, hits give low values 0.975 | locus YER155C, strain BEM2 (second series), hits give low values 1.02 | locus YER155C, strain BEM2, hits give low values 1.02 | locus YER167W, strain BCK2, hits give low values 0.995 | locus YFR010W, strain ubp6, hits give low values 0.963 | locus YGL078C, strain dbp3, hits give low values 0.978 | locus YGL086W, strain mad1, hits give low values 0.997 | locus YGL167C, strain pmr1, hits give low values 1 | locus YGL173C, strain kem1, hits give low values 0.962 | locus YGL227W, strain vid30, hits give low values 0.986 | locus YGL240W, strain doc1, hits give low values 0.973 | locus YGL248W, strain PDE1, hits give low values 0.97 | locus YGR078C, strain PAC10, hits give low values 1.01 | locus YGR135W, strain pre9, hits give low values 1.04 | locus YGR252W, strain gcn5, hits give low values 0.941 | locus YHR013C, strain ard1, hits give low values 0.997 | locus YHR027C, strain rpn1, hits give low values 0.986 | locus YHR030C, strain SLT2, hits give low values 0.982 | locus YHR079C, strain IRE1 (second series), hits give low values 0.986 | locus YHR079C, strain IRE1, hits give low values 0.999 | locus YHR094C, strain hxt1, hits give low values 0.975 | locus YHR129C, strain ARP1, hits give low values 0.988 | locus YHR142W, strain chs7, hits give low values 0.977 | locus YHR200W, strain rpn10, hits give low values 0.979 | locus YIL066C, strain RNR3, hits give low values 0.935 | locus YIL073C, strain SPO22, hits give low values 0.893 | locus YIL125W, strain kgd1, hits give low values 0.989 | locus YIR030C, strain dcg1, hits give low values 0.989 | locus YJL092W, strain hpr5, hits give low values 0.99 | locus YJL095W, strain BCK1 (second series), hits give low values 0.973 | locus YJL095W, strain BCK1, hits give low values 1.03 and 0.979 | locus YJL115W, strain asf1, hits give low values 0.996 | locus YJL129C, strain trk1, hits give low values 0.96 | locus YJL134W, strain LCB3, hits give low values 0.977 | locus YJL154C, strain vps35, hits give low values 0.995 | locus YJL164C, strain tpk1, hits give low values 1.01 | locus YJL166W, strain qcr8, hits give low values 0.955 | locus YJL168C, strain set2, hits give low values 0.995 | locus YJL187C, strain SWE1 (second series), hits give low values 1.01 | locus YJR043C, strain POL32, hits give low values 0.942 | locus YJR066W, strain TOR1, hits give low values 0.935 | locus YKL009W, strain mrt4, hits give low values 0.955 | locus YKL068W, hits give low values 0.969 | locus YKL085W, strain MDH1 (second series), hits give low values 0.987 | locus YKL085W, strain MDH1, hits give low values 0.987 | locus YKL160W, strain elf1, hits give low values 1.04 | locus YKL190W, strain CNB1, hits give low values 0.996 | locus YKR001C, strain vps1, hits give low values 0.978 | locus YKR026C, strain gcn3, hits give low values 1.05 | locus YKR091W, strain srl3, hits give low values 1 | locus YLL001W, strain dnm1, hits give low values 0.971 | locus YLL026W, hits give low values 0.994 | locus YLL041C, strain sdh2, hits give low values 0.989 | locus YLR027C, strain aat2, hits give low values 1.01 | locus YLR039C, strain RIC1, hits give low values 0.97 | locus YLR058C, strain SHM2, hits give low values 0.973 | locus YLR102C, strain apc9, hits give low values 0.973 | locus YLR113W, strain HOG1, hits give low values 1.02 | locus YLR221C, strain rsa3, hits give low values 0.969 | locus YLR258W, strain gsy2, hits give low values 0.992 | locus YLR262C, strain YPT6 (second series), hits give low values 0.985 | locus YLR268W, strain sec22, hits give low values 0.954 | locus YLR320W, strain mms22, hits give low values 0.978 | locus YLR330W, strain CHS5, hits give low values 0.992 | locus YLR342W, strain FKS1, hits give low values 1.01 | locus YLR357W, strain rsc2, hits give low values 1.04 | locus YLR370C, strain arc18, hits give low values 0.973 | locus YLR371W, strain rom2, hits give low values 0.986 | locus YLR384C, strain iki3, hits give low values 0.971 | locus YLR418C, strain cdc73, hits give low values 0.976 | locus YML016C, strain PPZ1, hits give low values 0.969 | locus YML032C, strain rad52, hits give low values 0.952 | locus YML120C, strain ndi1, hits give low values 1.01 | locus YML124C, strain tub3, hits give low values 0.992 | locus YMR058W, strain fet3, hits give low values 0.999 | locus YMR078C, strain ctf18, hits give low values 0.971 | locus YMR125W, strain sto1, hits give low values 1.01 | locus YMR129W, hits give low values 0.987 | locus YMR205C, strain PFK2, hits give low values 1.05 | locus YMR223W, strain ubp8, hits give low values 0.978 | locus YMR231W, strain pep5, hits give low values 0.971 | locus YMR307W, strain GAS1, hits give low values 1.01 | locus YNL067W, strain RPL9B, hits give low values 1.03 | locus YNL071W, strain lat1, hits give low values 0.984 | locus YNL128W, strain TEP1, hits give low values 0.954 | locus YNL153C, strain GIM3, hits give low values 1.01 | locus YNL183C, strain NPR1, hits give low values 0.944 | locus YNL209W, strain ssb2, hits give low values 0.999 | locus YNL233W, strain BNI4, hits give low values 1.02 | locus YNL248C, strain rpa49, hits give low values 0.962 | locus YNL250W, strain rad50, hits give low values 0.982 | locus YNL271C, strain bni1, hits give low values 0.983 | locus YNL298W, strain CLA4, hits give low values 0.993 | locus YNL307C, strain MCK1, hits give low values 0.99 | locus YNL322C, strain KRE1 (second series), hits give low values 0.987 | locus YNL322C, strain KRE1, hits give low values 0.987 | locus YNR049C, strain mso1, hits give low values 0.991 | locus YNR052C, strain pop2, hits give low values 0.999 | locus YOL006C, strain TOP1, hits give low values 0.955 | locus YOL012C, strain htz1 1.02 | locus YOL147C, strain pex11, hits give low values 0.998 | locus YOR001W, strain rrp6, hits give low values 0.935 | locus YOR061W, strain CKA2, hits give low values 0.967 | locus YOR069W, strain VPS5, hits give low values 1 | locus YOR070C, strain gyp1, hits give low values 1.02 | locus YOR080W, strain dia2, hits give low values 0.98 | locus YOR083W, strain WHI5, hits give low values 1.04 | locus YOR106W, strain vam3, hits give low values 1.02 | locus YOR136W, strain idh2, hits give low values 0.971 | locus YOR144C, strain elg1, hits give low values 0.964 | locus YOR184W, strain ser1, hits give low values 0.95 | locus YOR231W, strain MKK1, hits give low values 0.982 | locus YOR265W, strain rbl2, hits give low values 1.01 | locus YOR270C, strain vph1, hits give low values 0.841 | locus YOR290C, strain snf2, hits give low values 1.03 | locus YOR316C, strain cot1, hits give low values 0.989 | locus YPL051W, strain arl3, hits give low values 0.979 | locus YPL078C, strain atp4, hits give low values 1.02 | locus YPL106C, strain sse1, hits give low values 1.02 | locus YPL240C, strain hsp82, hits give low values 0.984 | locus YPL241C, strain CIN2, hits give low values 0.985 | locus YPL256C, strain CLN2, hits give low values 0.993 | locus YPR119W, strain clb2, hits give low values 0.998 | locus YPR141C, strain kar3, hits give low values 0.983 | locus YPR163C, strain tif3, hits give low values 0.986 | locus YPR167C, strain met16, hits give low values 0.988 | strain wtn01, hits give low values 0.972
active: locus YGL253W, strain hxk2, hits give low values 0.897
